Bioassay records: PubChem, National Center for Advancing Translational Sciences (NCATS)
Cruzain inh noDet – blocks cruzain activity in detergent-free assay; Potency, µM, usual class: inhibitors; purified cruzain, Z-FR-AMC fluorescence, no detergent; 200,000 compounds, 2.3% hits; AID 1476; P25779; also: nearly all actives have a fitted effect of over 40% in size
Target sequence (P25779 123-467 limits assumed): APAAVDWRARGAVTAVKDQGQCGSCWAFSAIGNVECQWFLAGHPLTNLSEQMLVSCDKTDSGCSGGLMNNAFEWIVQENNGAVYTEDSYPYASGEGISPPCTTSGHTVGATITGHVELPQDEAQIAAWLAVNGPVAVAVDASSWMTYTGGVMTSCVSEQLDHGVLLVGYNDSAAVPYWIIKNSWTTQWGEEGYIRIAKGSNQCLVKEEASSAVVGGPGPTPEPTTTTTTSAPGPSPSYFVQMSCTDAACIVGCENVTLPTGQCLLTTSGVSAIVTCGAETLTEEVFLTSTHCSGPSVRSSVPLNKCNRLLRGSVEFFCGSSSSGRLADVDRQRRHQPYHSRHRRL
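Detergent-free condition (0.00005% Triton X-100) in acetate buffer pH 5.5 with DTT. 1.5 nM enzyme and compound were pre-mixed 15 min, then 2 uM Z-FR-AMC substrate added; reaction progress from fluorescence change between first and third reads (60 s).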
Cruzain inh Det – inhibitors of Trypanosoma cruzi cruzain with detergent. purified cruzain, Z-FR-AMC fluorescence, 0.01% Triton. AID 1478. Potency, µM, most hits filed as inhibitors. 200,000 compounds, 0.43% hits. P25779; also: nearly all actives have a fitted effect of over 40% in size
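Sodium acetate buffer (100 mM, pH 5.5) containing 5 mM DTT and 0.01% Triton X-100 hosted 1.5 nM cruzain and test compound for 15 min at room temperature. Cleavage of 2 uM Z-FR-AMC was then tracked by fluorescence.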
Each line names hits and unclear results; the compound was inactive in the other large screens. A selection: hits, their analogues and other compounds. The true share with any hit is near 2.4%. Calls follow the shape of the dose curve; as a rule, active = well fitted curve in the direction sought with a large enough effect; inconclusive = small, poorly fitted or top-dose-only effect, or another doubt; inactive = no such curve, though single readings can be large; an effect the other way counts as inactive or inconclusive.

Cc1ccc(NC(=O)CN2C(=O)NC3(CCC(C)CC3)C2=O)c(Cl)c1 (configuration not stated)	none
Cc1noc(C)c1C(=O)OCC(=O)Nc1ccccc1Oc1ccccc1	none
COc1ccccc1NS(=O)(=O)c1cc(NC(=O)c2ccncc2)ccc1N1CCOCC1	Cruzain inh noDet inconclusive
CCOc1ccccc1Nc1ncnc2c1c(-c1ccccc1)cn2-c1ccc(OC)cc1	Cruzain inh noDet 10µM
Cc1ccc(S(=O)(=O)N(C)c2cc(S(=O)(=O)Nc3ccncc3)c(C)cc2C)cc1	none
Cc1cc2oc(=O)cc(-c3ccccc3)c2c(C)c1-c1sccc1C=O	Cruzain inh noDet inconclusive
NC(=O)c1c(NC(NC(=O)c2ccco2)C(=O)c2ccc(Cl)cc2)sc2c1CCCC2 (configuration not stated)	none
Cc1ccc(-c2cc(-c3ccc(Cl)cc3)c(C#N)c(N)n2)o1	Cruzain inh noDet inconclusive
CS(=O)(=O)Nc1cccc(-c2nc(NCc3cccnc3)c3ccccc3n2)c1	none
COC(=O)c1cc(OC)c(OC)cc1NC(=O)c1ccc(C)cc1	Cruzain inh noDet inconclusive
CC1=C(C(=O)NCCN2CCOCC2)C2(CCC(C)CC2)OC1=O (configuration not stated)	none
O=C(CSc1oc(-c2ccco2)nc1S(=O)(=O)c1ccc(Br)cc1)c1ccc(Cl)cc1	Cruzain inh noDet 20µM
COC(=O)c1ccc(COc2ccccc2[N+](=O)[O-])o1	none
N#CC1(c2c(O)nc3n(c2=O)CCCS3)CCCCC1	none
COc1ccc2oc(=O)c(/C(C)=N/Nc3nc(-c4cc(C)ccc4C)cs3)cc2c1	Cruzain inh noDet 13µM
CN1C(=O)C2(c3ccccc31)N(c1cccc(C(F)(F)F)c1)C(=O)CS2(=O)=O (configuration not stated)	Cruzain inh noDet 5µM
COc1ccc(COc2ccsc2C(=O)Nc2ccc(Cl)cc2)cc1	none
O=S(=O)(Nc1cc(Sc2cccc3cccnc23)c(O)c2ccccc12)c1ccccc1	Cruzain inh noDet 3.16µM
NC(=O)c1ccccc1	none
CCN(CC)S(=O)(=O)c1cccc(-c2n[nH]c(=S)n2/N=C/c2ccc(OC(F)F)cc2)c1	none
COc1ccc(-c2noc(CSc3nc4sc(C)c(C)c4c(=O)n3-c3ccccc3)n2)cc1	Cruzain inh noDet 7.9µM
COc1ccc(C(=O)Nc2ccc(C(=O)OCC(=O)c3ccccc3)cc2)cc1	Cruzain inh noDet 6.31µM
C[C@@H](C(=O)Nc1ccc2ccccc2c1)[C@@H]1C[C@@]1(C)[C@@H](NC(=O)Oc1ccc(F)cc1)c1ccccc1	Cruzain inh noDet 7.9µM
Cc1cc(/C=N/NC(=O)Cn2c3ccccc3c(=O)c3ccccc32)c(C)n1-c1ccc(Cl)cc1	Cruzain inh noDet 3.2µM
NC(=S)N=Nc1c(O)n(Cc2ccc(F)cc2)c2ccccc12	Cruzain inh noDet inconclusive, Cruzain inh Det 13µM
C(=N\Nc1nc2ccccc2[nH]1)/c1cccs1	Cruzain inh noDet inconclusive
Cc1ccc(C)c(CN2C(=O)c3ccccc3S(=O)c3ccc(C(=O)NCCc4ccc(Cl)cc4)cc32)c1 (configuration not stated)	Cruzain inh noDet 6.3µM
O=C(CSc1nnc(-c2ccc(F)cc2)c2ccccc12)Nc1cccc(Cl)c1	Cruzain inh noDet 15.8µM
COc1ccc(S(=O)(=O)N2CCN(c3ccc(Cl)c(Cl)c3)CC2)c2ccccc12	Cruzain inh noDet 7.94µM
COc1ccc2c(c1)C(=O)[C@H](OC(=O)Nc1ccc(C)c(Br)c1)[C@@H](c1ccc(OC)c(Br)c1)O2	Cruzain inh noDet inconclusive
CC(=O)c1ccc(N2CCN(C(=O)c3ccc4c(=O)n(-c5ccccc5)c(=O)[nH]c4c3)CC2)cc1	none
COc1cccc(-c2cc(C(=O)Nc3ccc4c(c3)OCCO4)c3ccccc3n2)c1	Cruzain inh noDet inconclusive
CCCCC(CC)Cn1c(O)c(/C=C2\C=NN=C2c2ccccc2)sc1=S (configuration not stated)	Cruzain inh noDet 7.94µM
Nc1cc(C(=O)OCC(=O)NCc2ccc(F)cc2)ccc1Cl	none
CC(C)(C)C(=O)Nc1ccc2nc(SCC(=O)N3CCOCC3)sc2c1	none
COc1ccc(N=Nc2nc(-c3ccccc3)c(-c3ccccc3)[nH]2)cc1	Cruzain inh noDet 25µM
COc1ccccc1NS(=O)(=O)c1cccc(C(=O)N/N=C/c2c(C)nn(-c3ccccc3)c2N2CCCC2)c1	none
COc1ccc(/C=N/NC(=O)c2cccnc2)cc1CSc1nc2ccccc2s1	Cruzain inh noDet inconclusive
CSc1nnc2c3c4c(sc3c(=O)n(-c3ccccc3)n12)CC(C)(C)OC4	none
CC1=N/C(=C\c2ccc([N+](=O)[O-])cc2)C(=O)N1c1ccc(Cl)cc1	Cruzain inh noDet 16µM
O=C(CSc1nnc(-c2ccc(F)cc2)c2ccccc12)Nc1c(F)cccc1F	Cruzain inh noDet 15.8µM
COc1cccc(Nc2ncc3nc(-c4ccccc4)c(=O)n(Cc4cccs4)c3n2)c1	Cruzain inh noDet 5µM
CS(=O)(=O)N1CCC[C@@]2(CCN(Cc3ccccc3)C2)C1	none
Cn1nc([N+](=O)[O-])nc1Oc1ccc2ccccc2c1	none
Cc1cc(C)c(C#N)c(SCc2nnc(-c3ccccc3)o2)n1	none
CC(C)C(=O)NNC(=O)CSc1nc(C2CCCCC2)nc2ccccc12	none
CN(C)S(=O)(=O)c1cccc(C(=O)OCC(=O)c2ccc3c(c2)NC(=O)CO3)c1	none
CCOC(=O)C1CCCN(Cc2ccccc2C)C1 (configuration not stated)	none
Cc1ccc2cccc(NC(=O)c3ccc(-c4cccc([N+](=O)[O-])c4)o3)c2n1	none
COc1ccc(CC(=O)NCCS(=O)(=O)N2CCN(c3ccccc3F)CC2)cc1OC	none
Cc1cc(C(=O)NCCc2ccccc2)ccc1[N+](=O)[O-]	none
Cc1cc(C)c(NC(=O)COC(=O)/C=C/c2cccc(C(F)(F)F)c2)c(C)c1	none
O=C(Nc1ccc(Cl)cc1C(=O)c1ccccc1)c1ccccc1	none
O=C(CSc1nc2ccccc2o1)Nc1nc(-c2ccccc2)cs1	Cruzain inh noDet inconclusive
O=C(NC1CCN(C(=O)N2c3ccccc3Sc3ccccc32)CC1)c1ccccc1F	Cruzain inh noDet 20µM
COc1ccc(N=C2NN=C(c3ccc4c(c3)OCCO4)CS2)cc1	Cruzain inh noDet 25.1µM
COc1cc(-c2nnc(SCC(=O)Oc3ccccc3Cl)o2)cc(OC)c1OC	none
Cc1cccc(NC(=O)CN2C(=O)N/C(=C\c3ccc(N4CCOCC4)cc3)C2=O)c1	none
COc1ccc(NC(=O)C2CCN(S(C)(=O)=O)CC2)cc1	none
N#Cc1c(NC(=O)COC(=O)c2ccc(F)cc2)sc2c1CCC2	Cruzain inh noDet inconclusive
Cc1nn(-c2ccccc2)c(N2CCCC2)c1/C=N/NC(=O)c1cc(-c2cccs2)nc2ccccc12	Cruzain inh noDet 10µM
CN1C(=O)C2(SCC(=O)N2c2ccc(F)cc2)c2ccccc21 (configuration not stated)	none
Cc1ccc(-c2nc(C(=O)NCc3ccc(Cl)cc3)c3n2CCCCC3)cc1	none
O=C(Cc1ccc(S(=O)(=O)N2CCCC2)s1)Nc1nc2c(s1)CCCC2	Cruzain inh noDet 20µM
COc1ccc(-c2nn3c(-c4ccccn4)nnc3s2)cc1OC	none
CC(C)N(C#N)c1nc(N2CCOCC2)nc(N2CCOCC2)n1	none
CCCCNc1c2c(nc3c(-c4ccccc4)c(C)nn13)CCC2	Cruzain inh noDet 7.9µM
COc1ccc(S(=O)(=O)N2CCN(c3ccccc3F)CC2)cc1-c1noc(C)n1	none
